Experimental data as given in PubChem BioAssay (NCI).
This is part of a sample that, as a whole, favours compounds with a hit. Of some 83,000 tested, about 20% had one in any assay.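 48-hour exposure, single concentration, 96-well plates; percent growth endpoint where 0 means no net growth. Active: below 10.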 Values without a mark were called inactive. Calls of active or inactive are those of the source.

test system: U251 CNS; assay: NCI-60 one-dose screen, 48 h (100 = growth as untreated, 0 = no growth, -100 = all killed); conditions: 10 µM unless noted

Compound	growth
O=C(NC(=S)Nc1cccc(NC(=S)NC(=O)c2ccccc2)c1)c1ccccc1	60.1%
COc1cc(C(=O)Nc2ccc(-c3nc4ccccc4[nH]3)cc2)cc(OC)c1OC	25%
CN(C)c1ccc(N=Cc2ccc(N3CCOCC3)cc2)cc1	46.6%
Cc1ccc(C)c(-c2csc(Nc3ccc(C)c(C)c3)n2)c1	8.11% (active)
COc1ccc(-c2nsc3c2NC(=O)CC3c2ccsc2)cc1 (centres undefined)	20.4%
O=C(NCCCN1CCC(N2CCCCC2)CC1)C1=Cc2cc(Br)ccc2OC1	37%
CN1CCN(Cc2ccc(C(=O)Nc3cncc(C#Cc4cnc5cccnn45)c3)cc2C(F)(F)F)CC1	65.2%
Cc1ccccc1CNC(=O)C1CN(c2ccc(Cl)cc2)N(c2ccc(Cl)cc2)C1=O (centres undefined)	89.7%
Cc1sc2ncn(CC(=O)Nc3ccc(S(N)(=O)=O)cc3)c(=O)c2c1C	100%
Fc1cccc(COc2ccc(Nc3ncnc4onc(-c5ccccc5)c34)cc2)c1	22.5%
Clc1ncccc1Nc1ccc2nnc(-c3ccncc3)n2n1	101%
CCc1ccc(CNCC(O)c2ccccc2)cc1 (centres undefined)	60%
COc1ccc2oc(=O)cc(Cn3cc(Cn4cnc5c4c(=O)n(C)c(=O)n5C)nn3)c2c1	101%
COc1ccc(N(C)c2nc(N)nc3sc4c(c23)CCCC4)cc1	15.8%
O=C(NCc1ccccc1)C1CN(c2ccc(Cl)cc2)N(c2ccc(Cl)cc2)C1=O (centres undefined)	84.2%
COc1ccc(C2NCCc3c2[nH]c2ccccc32)cc1CN1CCN(c2ccc(F)cc2)CC1 (centres undefined)	26%
CNCCNc1nc2ccccc2c2c(=O)c3cccc(OC)c3sc12	-45.2% (active)
COc1cc(/C=C/C(=O)c2ccc(Cl)cc2)cc(CN2CCCCC2)c1O	74.6%
COc1ccc(-n2c(C(O)c3ccccc3)nn(CN3CCOCC3)c2=S)cc1 (centres undefined)	95.2%
O=C(c1nc2ccccc2[nH]1)C1C(c2cccc([N+](=O)[O-])c2)C2CC3CCCCC3N2[C@@]12C(=O)Nc1cc(Cl)ccc12 (some centres undefined)	32.4%

Compound	growth
NC(CCl)=NCCC[C@H](N)C(=O)O	97.4%
CCOC(=O)c1ccc2[nH]c(-c3ccccc3)cc(=O)c2c1	97.2%
COc1ccc(-c2nsc3c2NC(=O)CC3c2cccc(OC)c2)cc1 (centres undefined)	37.8%
CCN(CC)CCCNc1ccnc2cc3ccccc3cc12	46.8%
Cn1cc([C@@H]2Nc3ccc4[nH]ncc4c3[C@H]3[C@H]4CCC(C4)[C@H]32)c(C(F)(F)F)n1	42.5%
CCOC(=O)C1(C(=O)OCC)N=C(c2ccccc2)C=C1c1ccccc1	83.3%
COc1ccccc1N1C(=N)S/C(=C\c2ccc(OCc3ccccc3F)cc2)C1=O	78.9%
O=C(c1ccccc1)N(CCc1ccc(Cl)cc1)C(=S)N(C(=O)c1ccccc1)c1ccccc1	97%
COc1ccc(Nc2cc(C)nc(NCc3ccccc3)n2)cc1	15.8%
COc1ccc(C(=O)C2CC2c2ccc(Cl)cc2)cc1 (centres undefined)	82.4%
CCOC(=O)c1c2c(c(C)n1Cc1ccc(OC)cc1)-c1oncc1CC2	86.3%
Cc1ccc2cc3c(N)c4c(C)ccc(C)c4nc3nc2c1	-5.79% (active)
O=C1Nc2ccccc2/C1=C/c1ccc[nH]1	83%
COc1ccc(Cn2cc(Cn3c(=O)c(-c4nc5ccccc5[nH]4)cc4ccccc43)nn2)c(OC)c1OC	12.7%
CCOc1cc2c(cc1OCC)C(c1cc(C)c(O)c(C)c1)NCC2 (centres undefined)	94%
C=C(C)CCC(C)N1CCC(N2CCC(C(=O)NCCc3ccccc3)CC2)CC1 (centres undefined)	77.4%
COc1ccc(/C=C2\SC(=Nc3ccccc3)NC2=O)cc1	-90.1% (active)
CN1C(=O)N(C)C2(c3ccccc3)OC(=S)NC12c1ccccc1 (centres undefined)	98.7%
O=NN(Cc1cccnc1)C(=O)NC1CCCCC1	97.4%
